Measurements taken from PubChem BioAssay (NCI).
Compounds without any hit were thinned out: in the full panel of roughly 79,000, 15% have a hit. A number with no mark means an inactive call. Activity calls are given as the source filed them. Cut-off read from the data, not from the text of the source: active = growth inhibition above about 70%; inactive = the rest.

Key:
[1] = NCI Yeast Anticancer Drug Screen. Data for the rad50 strain (AID 155);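 note: 0% = growth of vehicle-only cultures of the same strain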; conditions: S. cerevisiae rad50 strain growth inhibition; at 50.0 µM; stronger effect = higher value
Method in brief: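 Cells are treated with compound, grown, and their growth is then scored against vehicle-only cultures of the same repair-deficient yeast strain.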

[2] = NCI Yeast Anticancer Drug Screen. Data for the mec2-1 strain (AID 157); conditions: S. cerevisiae mec2-1 strain, at 50.0 µM, stronger effect = higher value
Method in brief: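 Test agents were screened against the mec2-1 yeast strain, with defined DNA repair or cell cycle alteration. Growth was scored as inhibition against vehicle-only controls.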

[3] = NCI Yeast Anticancer Drug Screen. Data for the sgs1 mgt1 strain (AID 161);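 note: 0% = growth of cultures given vehicle only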; conditions: S. cerevisiae sgs1 mgt1 strain, at 50.0 µM, stronger effect = higher value
Method in brief: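 Test agents were incubated with a DNA-repair-mutant yeast strain. Growth was then read and compared against vehicle-treated controls.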

[4] = NCI Yeast Anticancer Drug Screen. Data for the cln2 rad14 strain (AID 165);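 note: 0% = growth equal to vehicle treated cultures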; conditions: S. cerevisiae cln2 rad14 strain, at 50.0 µM, stronger effect = higher value
Method in brief: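 Growth of compound-exposed yeast (cln2 rad14 genotype) measured and expressed as inhibition relative to vehicle.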

[5] = NCI Yeast Anticancer Drug Screen. Data for the bub3 strain (AID 167); conditions: S. cerevisiae bub3 mutant strain, at 50.0 µM, stronger effect = higher value
Method in brief: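 Part of a panel of yeast mutants defective in DNA damage repair or cell cycle regulation. Each strain is grown with compound, and inhibition is calculated relative to solvent-treated cultures.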

[6] = NCI Yeast Anticancer Drug Screen. Data for the mlh1 rad18 strain (AID 175); conditions: S. cerevisiae mlh1 rad18 strain growth inhibition; at 50.0 µM; stronger effect = higher value
Method in brief: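 In this whole-cell yeast screen, a strain with altered DNA damage repair is challenged with compound, and its growth is measured against matched vehicle-treated controls.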

| Structure (SMILES) | growth inhibition [1] | growth inhibition [2] | growth inhibition [3] | growth inhibition [4] | growth inhibition [5] | growth inhibition [6] |
| --- | --- | --- | --- | --- | --- | --- |
| CC1=NN(C(=O)c2ccc(Cl)cc2)C(=O)/C1=C/c1ccccc1O | 4.25% | -14.4% | -28.9% | -7.55% | 12.3% | -18.8% |
| O=c1oc2ccccc2c(O)c1Oc1ccccc1 | -7.35% | 3.5% | -15.3% | -10.7% | -12.5% | -1.05% |
| CCOC(=O)c1cc(CC)[nH]c(=O)c1C#N | -19.1% | 8.05% | -11.3% | -32.7% | 5.4% | 2.3% |
| CCOC(=O)C1=C(O)C(=O)N(Cc2ccccc2)C1 | -4.65% | -29.6% | 14.3% | -0.7% | 49.5% | -23.8% |
| COc1cc2ccc3c4c(OC)cc5c(c4c[n+](C)c3c2cc1OC)OCO5 | 88% (active) | 91.3% (active) | 88.3% (active) | 88.7% (active) | 90% (active) | 87.2% (active) |
| CC(CC(C)(C)C)C(=O)NC(N)=O (configuration not stated) | 29.3% | -4.05% | -7.95% | -0.6% | 8.65% | 7.6% |
| Clc1ccccc1/C=C1\c2ccc(Br)cc2-c2cccc[n+]21 | 92.1% (active) | 95.8% (active) | 95.5% (active) | 91.4% (active) | 93% (active) | 95.7% (active) |
| Cc1ccc(Nc2c3ccccc3nc3ccccc23)cc1C | 98.8% (active) | 95.8% (active) | 97.7% (active) | 90.6% (active) | 90.2% (active) | 98.5% (active) |
| CS(=O)(=O)OC[C@H](NC(=O)c1ccccc1)[C@H](COS(C)(=O)=O)NC(=O)c1ccccc1 | 6.5% | 9.3% | 18.4% | 9.9% | -9.85% | 15.3% |
| O=C(OCC1OC(OC(=O)N(c2ccccc2)c2ccccc2)C(OS(=O)(=O)c2ccc([N+](=O)[O-])cc2)C1OC(=O)c1ccccc1)c1ccccc1 (configuration not stated) | 34.1% | -5.05% | -5.05% | -10% | 0.1% | 24% |
| CC(=O)Oc1ccccc1C(OC(C)=O)OC(C)=O | 31.8% | 5.2% | 12.5% | -20.1% | 2.05% | 34.4% |
| ClC1CC2CC1C1CCCC21 (configuration not stated) | -2.4% | -3.75% | -16.1% | 7.2% | 4.8% | -7.4% |
| CC(=O)Oc1cc(C(C)C)ccc1C | 26.7% | -3.75% | 18.1% | -1.4% | 0% | 15.4% |
| C=CC(=O)OCCOCCOC | -21.1% | -15.9% | -2.35% | -5% | -18.6% | -14.4% |
| COc1c2ccoc2c(S(=O)(=O)Nc2ccc(Cl)cc2)c2oc(C)cc(=O)c12 | 4.7% | -29.9% | -13.9% | -8.15% | -11.8% | -24.8% |
| CC1(C)CCCC/C1=N\NC(N)=O | -12.6% | -20.4% | -8% | -6.15% | -9.6% | -14.8% |
| CCCOC(=O)c1ccccc1C=O | -12.1% | -3.5% | -18.6% | -49.9% | -10.3% | 23.4% |
| CC1CCC2C1(C)CCC1C2(C)CCC2(C)C3CC(C)(C)CCC3(C)CCC12C (configuration not stated) | -9.45% | -35.8% | -12.8% | 1.6% | -26.4% | -11.2% |
| Cc1ccc(C(=O)/C=C\C=C\c2ccccc2)cc1 | 16.6% | 27.7% | 41.6% | -3.7% | 50.6% | 19.8% |

| Structure (SMILES) | growth inhibition [1] | growth inhibition [2] | growth inhibition [3] | growth inhibition [4] | growth inhibition [5] | growth inhibition [6] |
| --- | --- | --- | --- | --- | --- | --- |
| C/C(CCn1[nH]c(=O)ccc1=O)=N\O | -6.55% | -19.2% | -5.8% | -12.1% | -24.6% | -11.3% |
| O=c1c2cc(S(=O)(=O)Nc3c(Cl)cccc3Cl)ccc2ncn1NS(=O)(=O)c1ccc2ccccc2c1 | -21.8% | -8.6% | -12.4% | 10.4% | -7.9% | -3.75% |
| CCCCC(C(=O)OCC)[N+](=O)[O-] (configuration not stated) | -24.2% | -25.2% | 2.5% | 5.5% | 2.35% | 16.4% |
| CC(=O)[CH-]C(=O)c1ccccc1.CC(=O)[CH-]C(=O)c1ccccc1.CC[C@H](/C=C/C(C)[C@H]1CCC2[C@@H]3CC=C4C[C@@H]([O-])CC[C@]4(C)C3CC[C@@]21C)C(C)C.CC[O-].[Ti+4] (some centres not stated) | 8% | -4.6% | -2.45% | -2.3% | 5.3% | -12.2% |
| Cc1nc2ccccc2nc1CC(=N)c1ccccc1 | 24.2% | 15.8% | -5.85% | 5.1% | 35.7% | 17.8% |
| OCc1c(-c2ccccc2)oc(-c2ccccc2)c1CN1CCOCC1 | 11.9% | -0.95% | 6.55% | -11.9% | 12% | 9.2% |
| O=[N+]([O-])c1ccc2nc(NCCCO)c3ccccc3c2c1 | 8.2% | 11.3% | 3.85% | -0.9% | 12.1% | 12.1% |
| CCc1nn2c(=O)nc(Oc3ccccc3)nc2s1 | -5.55% | 8.85% | 2% | 2.55% | 14.6% | 23.4% |
| CCC(C)CNCCO (configuration not stated) | 24.6% | -7.1% | 5.7% | 0.35% | -6.25% | 11.3% |
| CC1(Br)CC2=C(CC1(C)Br)C(=O)C(c1ccccc1)=C(c1ccccc1)C2=O (configuration not stated) | 9.25% | 17.1% | 39.2% | 25% | 12.3% | 23.4% |
| NC(CS(=O)Cc1ccccc1)C(=O)O (configuration not stated) | 0.8% | -1.1% | -0.3% | -29.6% | -2.8% | -6.85% |
| CC(OS(C)(=O)=O)C(C)OS(C)(=O)=O (configuration not stated) | 2.4% | -9.35% | -11.7% | -10.4% | 0.95% | -19.6% |
| CC(C)(C)CC(C)(C)c1c(O)cc(O)cc1Cl | 99% (active) | 99.3% (active) | 94.8% (active) | 99% (active) | 99.2% (active) | 99.2% (active) |
| N#CC(NNC(=O)Cc1ccccc1)c1c(O)ccc2ccccc12 (configuration not stated) | 7.45% | -4.9% | 4.5% | -18.2% | -3.15% | -7.25% |
| CCS(=O)CCO (configuration not stated) | -22.7% | -20.4% | -15.8% | -21.8% | 10.8% | -14.2% |
| CC1(C)CCC23CCC4(C)C(CCC5C6(C)CCC(=O)C(C)(C)C6CCC54C)C2C1OC3 (configuration not stated) | -27.4% | -4.15% | -4.05% | 20.9% | -0.7% | -5.1% |
| O=C(NCc1ccccc1)Nc1cccc2c(NC(=O)NCc3ccccc3)cccc12 | -32.3% | -31.2% | -26.9% | -8.15% | -27.5% | -7.95% |
| Nc1ccn([C@@H](C=O)C[C@@H](C=O)CO)c(=O)n1 | -3.45% | -0.85% | 14.8% | 19.3% | 11.2% | -45.6% |
